Consider 38 compounds from PubChem BioAssay (EPA / NIEHS).

Results filed as inconclusive are left out. Activity calls are given as the source filed them. Rule for the calls: active = hit-call score of the fitted dose curve at least 0.9, where 1 is the maximum; inconclusive = response in the unintended direction; inactive = score below 0.9.

Test [1] addresses Estrogen receptor (Homo sapiens) (UniProt P03372). The test can be described thus: OT_ER_ERaERa_1440: Odyssey Thera (OT) 24-hour HEK293T Protein-Complementation Assay for Estrogen Receptor-alpha/-alpha Homodimer (AID 2283349).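 Note: hits raise fluorescence above DMSO for agonists and antagonists alike.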 The gist of the method: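 HEK293T cells stably expressing the human ER alpha ligand-binding domain (aa 310-547) as a homodimer PCA were dosed for 24 hours. Fluorescence intensity was read by laser scanning cytometry, and gain of signal was fitted relative to DMSO vehicle.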

For test [2] the target is unchanged. Kind of test: OT_ER_ERaERa_0480: Odyssey Thera (OT) 8-hour HEK293T Protein-Complementation Assay for Estrogen Receptor-alpha/-alpha Homodimer (AID 2283351).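 Note: rise in fluorescence from reassembled reporter fragments on ERα LBD homodimer in nucleus or whole cell.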 The gist of the method:
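HEK293T cells stably expressing the human ERα ligand-binding domain (aa 310-547) as a homodimer PCA were dosed with compound for 8 h. Gain of fluorescence intensity versus DMSO vehicle was read by laser scanning cytometry.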

Test [3] deals with T1, Estrogen receptor (Homo sapiens) + Estrogen receptor beta (Homo sapiens) (UniProt P03372+Q92731). The test can be described thus: OT_ER_ERaERb_0480: Odyssey Thera (OT) 8-hour HEK293T Protein-Complementation Assay for Estrogen Receptor-alpha/-beta Heterodimer (AID 2283352). The gist of the method:
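Fluorescence increase from reconstituted reporter fragments, quantified by laser scanning cytometer, reflects ER-alpha/ER-beta heterodimer formation in human HEK293T cells. Exposure 8 h; positive-direction fitting against DMSO vehicle.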

Test [4] deals with T1, Estrogen receptor (Homo sapiens) + Estrogen receptor beta (Homo sapiens). The test can be described thus: OT_ER_ERaERb_1440: Odyssey Thera (OT) 24-hour HEK293T Protein-Complementation Assay for Estrogen Receptor-alpha/-beta Homodimer (AID 2283356).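 Note: heteromer of ER alpha and ER beta binding domains; hits raise reporter fluorescence and both agonists and antagonists give an increase.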 In outline: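 Fragment complementation between ER alpha (310-547) and ER beta (263-489) ligand-binding domains in HEK293T cells; signal read 24 h post-dosing by laser scanning cytometer. Gain of fluorescence relative to DMSO fitted.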

The target in test [5] is Estrogen receptor beta (Homo sapiens) (UniProt Q92731). Kind of test: OT_ER_ERbERb_0480: Odyssey Thera (OT) 8-hour HEK293T Protein-Complementation Assay for Estrogen Receptor-beta/-beta Homodimer (AID 2283357).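 Note: active means signal gain over DMSO baseline.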 The gist of the method: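 Fluorescence intensity, nuclear for agonists and nuclear plus cytoplasmic for antagonists, was quantified by laser scanning cytometry versus vehicle after 8 h treatment. The cells were HEK293T stably carrying ER beta LBD fragment-complementation partners.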
Estrogen receptor beta (Homo sapiens), sequence (Q92731 whole entry, looked up, the tested form may be a part): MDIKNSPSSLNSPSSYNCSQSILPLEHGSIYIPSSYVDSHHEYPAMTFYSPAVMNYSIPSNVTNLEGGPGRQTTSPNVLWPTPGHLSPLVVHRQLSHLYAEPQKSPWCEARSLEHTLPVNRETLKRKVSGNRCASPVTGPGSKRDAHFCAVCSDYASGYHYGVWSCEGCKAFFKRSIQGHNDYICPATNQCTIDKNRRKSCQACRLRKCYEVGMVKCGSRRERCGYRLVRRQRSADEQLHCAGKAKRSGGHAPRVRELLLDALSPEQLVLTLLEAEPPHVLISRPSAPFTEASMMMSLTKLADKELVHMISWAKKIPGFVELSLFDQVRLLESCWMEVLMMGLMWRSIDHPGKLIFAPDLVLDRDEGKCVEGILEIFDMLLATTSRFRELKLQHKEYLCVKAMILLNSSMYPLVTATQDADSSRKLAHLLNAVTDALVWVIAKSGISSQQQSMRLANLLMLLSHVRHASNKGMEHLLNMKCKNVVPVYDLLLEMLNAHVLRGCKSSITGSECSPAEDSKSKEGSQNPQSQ

The target of test [6] is Androgen Receptor/SRC-1 Co-activator, AR (gene 367) (UniProt P10275). Kind of test: OT_AR_ARSRC1_0960: Odyssey Thera (OT) 16-hour HEK293T Protein-Complementation Assay for Androgen Receptor/SRC-1 Co-activator (AID 2283353).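 Note: actives raise the signal above DMSO so potency reflects increased AR and SRC-1 complex.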 The gist of the method:
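HEK293T cells stably expressing AR and SRC-1 fused to split Venus YFP fragments via (Gly4Ser)2 linkers were dosed for 16 h. Nuclear/cytoplasmic fluorescence ratio at 488 nm, ≥400 cells per image, fitted for gain of signal versus DMSO.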

Test [7] shares this target. The test can be described thus: OT_AR_ARSRC1_0480: Odyssey Thera (OT) 8-hour HEK293T Protein-Complementation Assay for Androgen Receptor/SRC-1 Co-activator (AID 2283354).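 Note: hits raise the complementation signal above DMSO so AC50 marks enhancers.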 In outline:
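HEK293T cells stably expressing AR and SRC-1 fused to Venus YFP fragments, imaged 8 h after dosing. Complementation fluorescence scored as nuclear/cytoplasmic ratio at 488 nm in at least 400 cells per image; gain fitted versus DMSO.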

The target in test [8] is human Thyroid Receptor Alpha (TRa), THRA (gene 7067) (UniProt P10827). The test can be described thus: NVS_NR_hTRa_Antagonist: NovaScreen (NVS) Nuclear Receptor Binding Assay for human Thyroid Receptor Alpha Antagonism (TRa) (AID 2283362).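 Note: activity is loss of signal relative to DMSO baseline.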 The gist of the method: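 Actives from a duplicate 25 uM single-point screen were retested in concentration series. The cell-free antagonist-format binding assay was read by AlphaLISA chemiluminescence at 1 h, scored as signal loss relative to DMSO.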

Test [9] deals with PGR (gene 5241) (UniProt P06401). Kind of test: NVS_NR_hPR: NovaScreen (NVS) Nuclear Receptor Binding Assay for human Progestron Receptor (PR) (AID 2283360).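 Note: active means loss of bound radioligand signal versus DMSO baseline.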 In outline: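 T47D lysate; tritiated or iodinated radioligand; scintillation count at 18 h. DMSO = negative control/baseline. Primary: 25 uM, duplicate. Secondary: concentration series for actives.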
PGR (gene 5241), sequence (P06401 whole entry, looked up): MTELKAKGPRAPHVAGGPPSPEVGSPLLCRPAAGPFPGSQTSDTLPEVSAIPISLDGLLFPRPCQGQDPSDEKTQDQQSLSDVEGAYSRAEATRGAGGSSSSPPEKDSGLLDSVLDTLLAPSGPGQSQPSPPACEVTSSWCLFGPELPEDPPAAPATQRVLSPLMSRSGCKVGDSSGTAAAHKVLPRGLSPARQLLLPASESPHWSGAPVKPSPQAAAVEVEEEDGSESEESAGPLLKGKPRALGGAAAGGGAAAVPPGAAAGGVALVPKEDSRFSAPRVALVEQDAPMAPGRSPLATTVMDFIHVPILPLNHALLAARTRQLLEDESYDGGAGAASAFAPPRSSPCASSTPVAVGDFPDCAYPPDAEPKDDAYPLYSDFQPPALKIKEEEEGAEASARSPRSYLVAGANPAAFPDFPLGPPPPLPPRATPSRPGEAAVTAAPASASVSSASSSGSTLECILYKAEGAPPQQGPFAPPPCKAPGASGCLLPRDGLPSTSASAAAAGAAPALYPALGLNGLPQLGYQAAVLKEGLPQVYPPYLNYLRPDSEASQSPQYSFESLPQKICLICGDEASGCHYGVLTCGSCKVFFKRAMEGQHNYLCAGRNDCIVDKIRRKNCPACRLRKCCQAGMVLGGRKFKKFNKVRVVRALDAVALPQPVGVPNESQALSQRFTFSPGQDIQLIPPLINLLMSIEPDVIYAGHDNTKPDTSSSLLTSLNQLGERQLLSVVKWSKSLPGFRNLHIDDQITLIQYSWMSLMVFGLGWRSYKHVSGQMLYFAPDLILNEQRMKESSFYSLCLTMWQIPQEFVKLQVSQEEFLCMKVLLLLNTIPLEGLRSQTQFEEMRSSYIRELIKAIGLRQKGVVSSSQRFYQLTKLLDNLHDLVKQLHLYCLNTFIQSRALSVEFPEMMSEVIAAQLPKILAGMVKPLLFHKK
Test [10] deals with Bile acid receptor (Homo sapiens) (UniProt Q96RI1). The test can be described thus: NVS_NR_hFXR_Antagonist: NovaScreen (NVS) Nuclear Receptor Binding Assay for human Farnesoid X Receptor Antagonism (FXR) (AID 2283350). The gist of the method:
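Cell-free TR-FRET ligand-binding read-out on human FXR (NR1H4) in antagonist mode, measured 1 h after dosing. Primary screen in duplicate at 25 uM, actives retested in concentration series; signal loss scored versus DMSO.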

In test [11] the target is human Peroxisome Proliferator-activated Receptor alpha (PPARa), PPARA (gene 5465) (UniProt Q07869). Kind of test: NVS_NR_hPPARa: NovaScreen (NVS) Nuclear Receptor Binding Assay for human Peroxisome Proliferator-activated Receptor alpha (PPARa) (AID 2283359).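 Note: activity means loss of TR-FRET signal versus DMSO baseline.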 In outline: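 Cell-free TR-FRET binding assay with extracted PPARα protein, read 1 h after dosing. Primary screen in duplicate at 25 uM, with actives retested in concentration series. Loss of signal versus DMSO.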
human Peroxisome Proliferator-activated Receptor alpha (PPARa), PPARA (gene 5465), sequence (Q07869 whole entry, looked up): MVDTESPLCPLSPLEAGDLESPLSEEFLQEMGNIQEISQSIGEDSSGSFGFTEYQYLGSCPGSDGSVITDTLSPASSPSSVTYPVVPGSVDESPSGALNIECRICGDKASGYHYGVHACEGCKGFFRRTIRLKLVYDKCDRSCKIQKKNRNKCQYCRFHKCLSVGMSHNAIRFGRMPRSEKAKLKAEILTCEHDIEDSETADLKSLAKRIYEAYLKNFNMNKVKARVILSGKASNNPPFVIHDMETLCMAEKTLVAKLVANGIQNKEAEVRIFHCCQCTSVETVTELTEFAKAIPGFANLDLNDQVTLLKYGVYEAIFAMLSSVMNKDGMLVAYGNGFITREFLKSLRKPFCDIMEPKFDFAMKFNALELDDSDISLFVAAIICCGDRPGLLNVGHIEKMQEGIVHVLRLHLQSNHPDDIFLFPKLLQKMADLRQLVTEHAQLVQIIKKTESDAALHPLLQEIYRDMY

Test [12] deals with Nuclear receptor subfamily 1 group I member 2 (Homo sapiens) (UniProt O75469). Kind of test: NVS_NR_hPXR: NovaScreen (NVS) Nuclear Receptor Binding Assay for human Pregnane X Receptor (PXR) (AID 2283365).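 Note: a drop in FRET signal versus DMSO baseline means the compound binds.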 In outline: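 Human PXR binding measured by TR-FRET in a cell-free format, 2 h exposure. Single-concentration duplicates at 25 uM preceded concentration-response retests of actives; endpoint fitted positively relative to DMSO, loss of signal indicating binding.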
Nuclear receptor subfamily 1 group I member 2 (Homo sapiens), sequence (O75469 whole entry, looked up): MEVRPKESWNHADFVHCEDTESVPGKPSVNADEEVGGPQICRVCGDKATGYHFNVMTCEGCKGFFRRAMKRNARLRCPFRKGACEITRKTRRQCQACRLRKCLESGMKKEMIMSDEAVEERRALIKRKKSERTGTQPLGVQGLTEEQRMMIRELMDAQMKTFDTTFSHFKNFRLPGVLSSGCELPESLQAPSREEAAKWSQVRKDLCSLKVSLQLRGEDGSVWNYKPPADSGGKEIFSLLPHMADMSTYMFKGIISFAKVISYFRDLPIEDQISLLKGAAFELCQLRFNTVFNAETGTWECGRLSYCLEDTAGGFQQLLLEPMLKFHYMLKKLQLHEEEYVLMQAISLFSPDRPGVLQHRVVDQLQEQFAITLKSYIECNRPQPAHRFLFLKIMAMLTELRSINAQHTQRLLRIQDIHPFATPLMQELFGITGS

Test [13] has as its target Glucocorticoid receptor (Homo sapiens) (UniProt P04150). The test can be described thus: NVS_NR_hGR: NovaScreen (NVS) Nuclear Receptor Binding Assay for human Glucocorticoid Receptor (GR) (AID 2283363). In outline:
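Cell-free radioligand displacement assay on extracted human GR, read 16 h after dosing by filter-based scintillation counting. Screened in duplicate at 25 uM, then concentration series for actives; loss of signal versus DMSO baseline.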

Androgen Receptor/SRC-1 Co-activator, AR (gene 367), sequence (P10275 whole entry, looked up, the tested form may be a part): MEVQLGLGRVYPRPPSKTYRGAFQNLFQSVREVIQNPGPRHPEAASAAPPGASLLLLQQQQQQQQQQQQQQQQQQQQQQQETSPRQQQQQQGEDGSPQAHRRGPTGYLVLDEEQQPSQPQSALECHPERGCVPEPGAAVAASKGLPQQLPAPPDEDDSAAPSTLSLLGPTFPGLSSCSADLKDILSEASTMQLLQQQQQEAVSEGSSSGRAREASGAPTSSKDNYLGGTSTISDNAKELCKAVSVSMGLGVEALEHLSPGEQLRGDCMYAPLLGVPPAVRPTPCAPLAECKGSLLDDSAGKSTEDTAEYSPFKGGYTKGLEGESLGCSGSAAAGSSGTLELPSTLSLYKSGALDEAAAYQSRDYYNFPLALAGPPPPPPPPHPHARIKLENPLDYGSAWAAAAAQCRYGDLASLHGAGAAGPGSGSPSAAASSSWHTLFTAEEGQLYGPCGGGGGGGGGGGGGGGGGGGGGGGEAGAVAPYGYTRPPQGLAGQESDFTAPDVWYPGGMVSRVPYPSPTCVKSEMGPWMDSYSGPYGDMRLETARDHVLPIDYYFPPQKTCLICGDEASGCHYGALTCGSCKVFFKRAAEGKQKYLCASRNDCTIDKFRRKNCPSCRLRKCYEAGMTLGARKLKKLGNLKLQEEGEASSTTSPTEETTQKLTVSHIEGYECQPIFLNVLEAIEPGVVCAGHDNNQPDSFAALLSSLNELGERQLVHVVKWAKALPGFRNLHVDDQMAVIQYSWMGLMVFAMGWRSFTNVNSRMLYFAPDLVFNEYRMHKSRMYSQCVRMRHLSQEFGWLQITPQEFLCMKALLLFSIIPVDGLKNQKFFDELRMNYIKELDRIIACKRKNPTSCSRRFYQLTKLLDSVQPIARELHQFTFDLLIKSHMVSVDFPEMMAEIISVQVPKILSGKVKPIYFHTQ
Estrogen receptor (Homo sapiens), sequence (P03372 whole entry, looked up, the tested form may be a part): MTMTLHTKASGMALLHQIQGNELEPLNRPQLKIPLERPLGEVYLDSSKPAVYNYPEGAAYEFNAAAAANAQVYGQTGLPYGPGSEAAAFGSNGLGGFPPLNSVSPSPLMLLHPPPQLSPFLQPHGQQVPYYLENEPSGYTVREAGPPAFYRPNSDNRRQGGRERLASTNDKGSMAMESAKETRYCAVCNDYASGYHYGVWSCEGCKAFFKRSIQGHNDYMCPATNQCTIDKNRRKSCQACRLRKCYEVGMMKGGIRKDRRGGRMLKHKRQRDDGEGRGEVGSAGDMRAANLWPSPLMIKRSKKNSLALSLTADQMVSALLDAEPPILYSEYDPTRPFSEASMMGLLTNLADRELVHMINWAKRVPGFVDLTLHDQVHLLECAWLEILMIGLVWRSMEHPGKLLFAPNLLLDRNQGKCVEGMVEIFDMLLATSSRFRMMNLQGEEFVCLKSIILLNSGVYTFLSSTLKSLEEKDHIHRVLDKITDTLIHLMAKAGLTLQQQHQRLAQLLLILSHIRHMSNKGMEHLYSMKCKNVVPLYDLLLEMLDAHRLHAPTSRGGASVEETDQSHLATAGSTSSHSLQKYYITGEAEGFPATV
T1 sequence (P03372 whole entry, looked up, the tested form may be a part): as above
T1 sequence (Q92731 whole entry, looked up, the tested form may be a part): as the sequence (Q92731 whole entry, looked up, the tested form may be a part) above

`CS(=O)(=O)c1ccc([C@@H](C[C@H]2CCC(=O)C2)C(=O)Nc2cnccn2)cc1Cl`: the compound was classed as inactive in test [1], in [2], in [3], in test [4] and in [5].

On to `Cc1cc(SC2=C(O)C[C@@](CCc3ccc(N)cc3)(C(C)C)OC2=O)c(C(C)(C)C)cc1CO`, for which the outcome in test [6] and in test [7] was inactive.

A word on the AC50: it is the concentration giving half of the maximal activity seen. With `C#CC(O)C(CC)CCCC` (configuration not stated), the AC50 was 72.6 µM (active) in [6] and 93.7 µM (active) in test [7]. Also, in test [5], the compound was called inactive.

With `O=C(O)c1[nH]n(-c2ccc(S(=O)(=O)O)cc2)c(=O)c1N=Nc1ccc(S(=O)(=O)O)cc1`, the compound was called inactive in test [1], in test [2] and in test [8].

For `COC(=O)CCC(=O)OC`, the compound was called inactive in [1], in test [2] and in [9].

Take `CCOCCOCCO`: the compound was called inactive in test [6] and in [7].

In the case of `NC1CCCCC1`, the call in test [1], in test [2], in [3], in [4] and in [5] was inactive.

With `CN(C)CCCN1c2ccccc2Sc2ccc(Cl)cc21`, the compound was classed as inactive in [10].

On to `CN(C)CCCN(C)CCCN(C)C`, for which the compound was called inactive in test [1], in [2], in test [4], in test [5], in test [11] and in test [9].

Consider `CCCCCCCC(=O)OC`, for which the compound was classed as inactive in test [1], in [2], in test [4] and in test [5].

For `CCc1nc(N)nc(N)c1-c1ccc(Cl)cc1`, the compound was classed as inactive in test [1], in test [2], in test [3], in test [4], in test [5] and in test [9].

As to `CCCCCCC(C=O)=Cc1ccccc1`, the result in test [5] was inactive.

Consider `CC(C)NCC(O)c1ccc(O)c(O)c1` (configuration not stated), for which the result in [5], in test [11] and in test [8] was inactive.

`Cc1cn([C@H]2C=C[C@@H](CO)O2)c(=O)[nH]c1=O`: the outcome in [5] was inactive.

`CC(C)c1cccc(C(C)C)c1NC(=O)NS(=O)(=O)c1cc(C(C)(C)O)co1`: the call in test [5] and in test [11] was inactive.

Regarding `O=C1c2c(O)cccc2Cc2cccc(O)c21`, in test [12], the compound was called inactive.

For `OCC(O)CO`, the call in [9] was inactive.

As for `CC(=O)O`, the result in test [9] was inactive.

For the compound `NC=O`, the result in test [5] was inactive.

Take `CC(C)COC(=O)CCCCC(=O)OCC(C)C`: the call in test [11] and in test [9] was inactive.

`CC(=O)OCC(COC(C)=O)OC(C)=O`: the result in test [5] was inactive.

As for `O=C(Oc1ccccc1)c1cccc(C(=O)Oc2ccccc2)c1`, the compound was classed as inactive in [6], in test [7], in test [5] and in test [11].

On to `C/C=C/C=C/C(=O)O`, for which the compound was called inactive in test [5].

`O=C(O)c1cccnc1`: the compound was called inactive in test [5] and in [9].

With `CCCCOC(=O)CCCCC(=O)OCCCC`, the result in test [11] and in test [13] was inactive.

For the compound `CCCCC(CC)CO` (configuration not stated), the outcome in test [5] was inactive.

On to `Cn1cnc2c1c(=O)[nH]c(=O)n2C`, for which, in test [9], the outcome was inactive.

Regarding `CC(N)=O`, in test [5], the compound was called inactive.

In the case of `Oc1ccccc1O`, the call in test [5] and in test [11] was inactive.

Regarding `CC(=O)O[C@]1(C(C)=O)CC[C@H]2[C@@H]3C=C(Cl)C4=CC(=O)[C@@H]5C[C@@H]5[C@]4(C)[C@H]3CC[C@@]21C`, the outcome in test [5], in test [11] and in test [12] was inactive.

On to `CO[C@@H]1COCC[C@@H]1N[C@@H]1CC[C@@](C(=O)N2CCc3ncc(C(F)(F)F)cc3C2)(C(C)C)C1`, for which the compound was classed as inactive in test [5] and in test [9].

`CC(=O)OC1CC(C)OC(C)O1` (configuration not stated): in [5], the call was inactive.

For the compound `O=C1O[C@H]([C@H](O)CO)C(O)=C1O`, in test [5], the compound was called inactive.

As to `Nc1nc(Cl)nc2c1ncn2[C@H]1C[C@H](O)[C@@H](CO)O1`, the outcome in [11] was inactive.

As for `CC(COCC(C)OC(=O)c1ccccc1)OC(=O)c1ccccc1` (configuration not stated), the compound was classed as inactive in test [5].

On to `CC(C)(C)c1ccccc1`, for which the compound was classed as inactive in [5], in test [11] and in test [12].

For `C=CCc1ccc(OC)c(OC)c1`, the outcome in test [5] was inactive.

For `C/C=C/c1ccc(OC)cc1`, the outcome in test [5] was inactive.
